Bioassay records from PubChem.
A selection follows.
aSyn UTR act: Activators working through SNCA 5'UTR binding (MLPCN). alpha-synuclein 5'UTR reporter, activators screen. activity score, % (tested at 7.5 µM), hits read low. 7.1% of 300,000 active; in the data active = activity score below about -60%
* hit, by the source's call.

SMILES | aSyn UTR act
Fc1ccccc1-c1nc(-c2ccc(Cl)cc2)no1 | -203*
Cc1cc(O)c(-c2cc(C(=O)Nc3cccnc3)[nH]n2)cc1C | -188*
COc1ccc(C(=O)/C=C/c2ccccc2)c(O)c1 | -111*
CCOC(=O)CC(=O)CSc1ncnc2c1cnn2-c1ccccc1 | -105*
CCCNC(=O)OCCC12CC3CC(CC(C3)C1)C2 | -92*
COc1cc(/C=N/N2CCN(C3c4ccccc4-c4ccccc43)CC2)ccc1O | -63*
c1ccc(-c2ccc3sccc3n2)cc1 | -173*
Cc1ccc(/C=N/NC(=O)c2ccoc2C)s1 | -120*
Cc1c(C(=O)c2ccccc2)oc2ccc3ccccc3c12 | -116*
N#Cc1cccc(NCC(=O)Nc2ccc3c(c2)OCCO3)c1 | -69*
COc1cccc(NC(=O)c2cccc(C)c2[N+](=O)[O-])c1 | -76*
CCCCCN1C=CC(=C2C(=O)c3ccccc3C2=O)C=C1 | 113
Cc1cc(OCc2cn3cccnc3n2)ccc1Cl | -127*
CC(C)c1ccc(OCc2ccc(C(=O)N(C)C)o2)cc1 | -171*
Clc1ccccc1Cn1nnc(-c2ccccc2)n1 | -153*
COc1ccccc1CN=c1c([N+](=O)[O-])nn(-c2ccc3c(c2)OCCO3)n1O | -132*
COc1ccc(-c2c(C)nc3c(-c4ccccn4)cnn3c2N)cc1 | -181*
Cc1nc(SCc2ccccc2)nc2c1CCC2 | -115*
CCCCCCC(=O)c1c(C)[nH]c(C(=O)OCC)c1C | -114*
Cc1cc(C)c(C(CC(=O)c2cccs2)C(C#N)C#N)c(C)c1 (stereo not drawn) | -189*
O=C(Nc1ccccc1)c1ccc(-c2ccccc2)s1 | -215*
Cc1ccc(-n2nnnc2SCC(=O)Nc2sc(C)c(C)c2C#N)cc1C | -71*
COC(=O)c1ccc(-c2nc(-c3ccc(Br)o3)no2)cc1 | -108*
CC(=O)Cn1cnc2c(cnn2-c2ccc(C)c(C)c2)c1=O | -106*
COc1ccc(OC(=O)c2c(C)nn(-c3ccccc3)c2C)cc1 | -103*
SMILES | aSyn UTR act
O=C(Nc1ccccc1)Nc1ccc2snnc2c1 | -147*
O=C(CSc1nnnn1Cc1ccccc1)c1ccccc1 | -67*
COc1cccc(NC(=O)c2ccc3c(c2)CCN3S(C)(=O)=O)c1 | -118*
COc1cc(NC(=O)c2cc(-c3ccccc3Cl)on2)cc(OC)c1OC | -76*
Fc1cccc(CSc2ccc(-c3ccco3)nn2)c1 | -176*
COc1cc(/C=N/NC(=O)c2cc(C)oc2C)ccc1OCc1ccccc1 | -102*
Cc1cccc2c3nc4ccccc4nc3n(C)c12 | -78*
CN1CCN(C(=O)/C=C/c2c(F)cccc2Cl)CC1 | -68*
Nc1ccccc1C#CC(=O)c1ccccc1 | -90*
O=C(c1ccc(COc2ccc3c(c2)CCC3)o1)N1CCN(c2ccccc2)CC1 | -73*
O=C(N/N=C\c1ccco1)Nc1cccc(Cl)c1 | -131*
C[C@@H]1C=CC(=O)O[C@@H]1c1ccc(Cl)cc1 | -194*
COCC(C)N=C1NN=C(c2c[nH]c3ccccc23)CS1 (stereo not drawn) | -66*
CCN1C(=O)/C(=C/C=C2\C=CN(CC)c3ccccc32)SC1=S | -80*
Cc1ccc2c(CC(=O)Nc3nc(C)cs3)coc2c1 | -70*
C=CCn1c(SCC(=O)c2[nH]c(C)c(C(=O)OC)c2C)nc2scc(-c3ccc(OC)c(OC)c3)c2c1=O | 61
CCc1ccc(C(=O)Nc2ccc3nc(C)ccc3c2)cc1 | -178*
Cc1[nH]n(C(N)=S)c(=O)c1N=Nc1cccc(Cl)c1 | -126*
CCOC(=O)c1cc(C(=O)Nc2ccc(C)c(F)c2)nn1C | -224*
COc1ccc(NC(=O)C(=O)NCC2CCCN2S(=O)(=O)c2ccc(C)cc2)cc1 (stereo not drawn) | 91
S=c1nc(-c2ccccc2)[nH]n1-c1ccccc1 | -143*
COc1ccc(-c2csc(-n3cccn3)n2)cc1 | -153*
COC(=O)c1ccc2c(c1)C(C)(C)C(/C=C/c1ccc(O)cc1)=[N+]2C | 119
CCC(=O)Nc1nnc(/C=C/c2ccc(OC)cc2)s1 | -141*
CC(C)=CCC/C(C)=C/CC(C)(C)CNCCN1CCNCC1 | -64*
SMILES | aSyn UTR act
c1coc(CN2CN=C(Nc3nc4ccccc4s3)NC2)c1 | -81*
COc1ccc(NC(=O)c2sccc2C)cn1 | -115*
COc1ccc(-c2nnc(SCc3ccccc3F)o2)cc1OC | -66*
Cc1nc2nc(N)nn2c(C)c1C/C=C/c1ccccc1 | 46
Cc1ccnc(Nc2nc(-c3ccc(Cl)cc3)cs2)c1 | -163*
O=C(c1cccs1)c1coc2ccc(O)cc12 | -200*
C/C=C/c1ccc(OCC(=O)Nc2ccncc2)c(OC)c1 | -72*
COCc1cc(CN2CCCC2)c(O)c2ncccc12 | 59
O=C1CCCC(O)=C1C=Nc1ccc2c(c1)oc1ccccc12 | -168*
O=C(Nc1ccc(S(=O)(=O)N2CCCCCC2)cc1)c1[nH]ncc1[N+](=O)[O-] | 86
O=C(Nc1nnc(C23CC4CC(CC(C4)C2)C3)s1)c1ccco1 | -89*
Cc1noc(/C=C/Nc2ccc(F)cc2F)c1[N+](=O)[O-] | -175*
Nc1ccc2c(c1)C(=O)c1ccccc1C2=O | -145*
CN(c1ccc(O)cc1)c1nc(-c2cccs2)cs1 | -238*
CCOc1ccccc1C(=O)N1CCN(c2cccc(Cl)c2)CC1 | 95
O=C(NC1CCCCC1)c1cc(-c2ccc(F)cc2)on1 | -156*
C#Cc1ccc2c(c1)COc1c3ccccc3nn1-2 | -89*
Cc1cccc(NC(=O)c2c(O)c3ccccc3n(C)c2=O)c1 | -141*
O=C(Nc1ccc([N+](=O)[O-])cc1)c1ccccc1 | -122*
O=C(NCCc1ccccc1)c1ccc(Cl)nc1 | -169*
COCc1ccc(C(=O)N(C)CC2CCCN(CCc3ccc(OC)cc3)C2)o1 (stereo not drawn) | -123*
O=C(Nc1ccc2c(c1)OCO2)C1CCCCC1 | -92*
COc1ccc(C(=O)Nc2ccc(OC)c(OC)c2)cc1 | -98*
CCCC(=O)N1c2ccccc2C(=C2SC(C(=O)OC)=C(C(=O)OC)S2)C(=S)C1(C)C | -88*
CCCSc1nsc(NC(=O)c2cccnc2OCC)n1 | -72*
SMILES | aSyn UTR act
CC(C)OC(=O)Cn1nnc2c(cnn2-c2ccccc2)c1=O | -98*
O=C(CSc1nnc2c(n1)[nH]c1ccccc12)Nc1ccc2c(c1)OCO2 | -80*
O=[N+]([O-])c1ccc(Cl)c(S(=O)(=O)Nc2cccc(-c3ccc(N4CCOCC4)nn3)c2)c1 | -108*
COC(=O)c1ccc(-c2nc3ccc(C)cc3o2)cc1 | -77*
CCN(CC)C(=O)c1ccc(COc2ccc(Cl)c(C)c2)o1 | -119*
O=C(Nc1cc(C(F)(F)F)ccc1N1CCOCC1)c1ccc2ccccc2n1 | -80*
Cc1nc(CNC(=O)c2cc(COc3c(F)cccc3F)on2)cs1 | 41
CC(NC(=O)CCc1nnc(Cc2cccc(C(F)(F)F)c2)o1)C1CC1 (stereo not drawn) | -77*
[O-][n+]1onc2c3ccnnc3ccc21 | -119*
CCc1ccc(-c2csc(NC(=O)Oc3ccccc3)n2)cc1 | -161*
CC(C)(C)C(=O)OCc1nc(-c2ccc(F)cc2)cs1 | -106*
C=CCc1c(C)nc2c(-c3ccccc3)cnn2c1N1CCOCC1 | -175*
CS(=O)(=O)N1CCN(c2nc3ccccc3s2)CC1 | -80*
